Screening results (PubChem)
Mtb betalactam – beta-lactam sensitization of Mtb H37Rv | inhibition, % at 25 µM | hit rate 0.27% among 330,000 | M. tuberculosis H37Rv growth with meropenem, percent inhibition; call rule not given here;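 note: growth measured after seven days incubation then overnight dye step; 0% = bacteria only wells and 100% = bacteria with antibiotic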
PriA SSB inh – blocks PriA binding to SSB C-terminal tail; hit rate 0.6% among 430,000; AlphaScreen SSBct-PriA binding, biotinylated peptide; inhibition, % at 33 µM; in the data active = inhibition mostly above about 37%, no sharp cut-off; inactive = mostly below about 20%;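 note: plate controls were negative control peptide for no effect and reference peptide for full effect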
Mtb UGM inh – Mtb UDP-galactopyranose mutase inhibition; inhibition, % at 10 µM; purified UGM, fluorescence polarization probe displacement; hit rate 0.06% among 320,000; in the data active = inhibition above about 10%, passing the limit was not always enough
Target sequence (P9WIQ1 whole entry, looked up): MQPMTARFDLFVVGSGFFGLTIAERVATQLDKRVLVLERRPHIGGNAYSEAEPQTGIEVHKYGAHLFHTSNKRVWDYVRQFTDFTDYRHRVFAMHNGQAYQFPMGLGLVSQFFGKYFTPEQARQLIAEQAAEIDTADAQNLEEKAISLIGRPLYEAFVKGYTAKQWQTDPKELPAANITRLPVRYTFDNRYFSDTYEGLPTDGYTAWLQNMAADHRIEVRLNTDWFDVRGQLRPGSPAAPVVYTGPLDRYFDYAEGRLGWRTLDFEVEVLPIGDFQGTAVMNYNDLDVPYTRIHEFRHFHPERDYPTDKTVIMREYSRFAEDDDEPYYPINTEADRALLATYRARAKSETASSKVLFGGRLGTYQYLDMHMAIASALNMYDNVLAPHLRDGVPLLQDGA
Mtb FBA inh – inhibitors of M. tuberculosis fructose-bisphosphate aldolase | P9WQA3 | purified M. tuberculosis FBA, fluorescence read-out | inhibition, % at 1 µM | hit rate 2.3% among 360,000 | AID 588726; in the data active = inhibition above about 27%;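 note: 0% = vehicle and 100% = reference inhibitor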
GDH-TPI counter – GDH-TPI coupled enzyme inhibition counter-screen; GDH-TPI coupled enzyme counterscreen, NADH absorbance; inhibition, % at 4.8 µM; hit rate 1.2% among 360,000; in the data active = inhibition above about 30%;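 note: 0% = DMSO wells and 100% = wells lacking the enzyme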
Rv3671c protease – inhibitors of M. tuberculosis serine protease Rv3671c. P9WHR9. inhibition, % at 5.96 µM. hit rate 0.048% among 320,000. AID 2606; in the data active = inhibition above about 38%;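 note: extracellular domain of Rv3671c used as enzyme; 0% = enzyme with DMSO and 100% = no enzyme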
The depositor's hits bear a star; i = inactive; ? = inconclusive; . = no result shown; + = active, no number; ! = a repeat was not active. Compounds with a hit are over-represented: about 3.2% of the library has one in this group of screens.

SMILES | Mtb betalactam | PriA SSB inh | Mtb UGM inh | Mtb FBA inh | GDH-TPI counter | Rv3671c protease
COc1ccc(/C=N/NC(=S)Nc2cccc(C(=O)O)c2)cc1OC | -5 | . | 2 | 7 | 50* | -7
CCCCNC(=S)NCc1ccc2[nH]c(C)cc2c1 | -1 | 50*! | 2 | 2 | -7 | 5
Cc1ccccc1-n1c(=O)c(C#N)cc2c(=O)n3ccccc3nc21 | -3 | -16 | 2 | + | 18 | -2
CCOC(=O)c1[nH]c2ccc(OC)cc2c1C | 6 | 6 | 3 | 24 | 7 | 1
COc1ccc(-c2nc(C#N)c(N3CCCCC3)o2)cc1OC | . | 59* | . | . | . | .
Cc1cc(C)c2c(N)c(C(=O)Nc3ccccc3F)sc2n1 | -7 | 1 | 0 | 26 | 11 | -3
Cc1cc(N2CCN(c3ccc(C(F)(F)F)cc3[N+](=O)[O-])CC2)c2ccccc2n1 | 100 | 46* | 1 | 1 | 3 | 6
O=C(NCCO)c1cc2c([nH]c3ccccc32)c(-c2ccc(F)cc2)n1 | -1 | -2 | 0 | 21 | 17 | .
COCCOC(=O)c1c(N)n(CCCN2CCOCC2)c2nc3ccccc3nc12 | -6 | -3 | 0 | 166* | 15 | -1
O=[N+]([O-])c1c(C(Cl)Cl)nn(-c2ccccc2)c1N1CCCC1 | -3 | 50* | -2 | -2 | 8 | -1
Cc1nc2sc(-c3ccccc3)cc2c(=O)n1N | -9 | -16 | 0 | 0 | 47* | -15
O=c1[nH]cccc1-c1nc2ccccc2n1Cc1cccc(F)c1 | -3 | 8 | -1 | 162* | 8 | -2
O=C(O)C1SCCN1S(=O)(=O)c1ccc(N=NN2CCOCC2)cc1 (centres undefined) | 3 | -5 | -3 | 165* | 18 | 2
COC1=CC2(O)CCCC2=CC1=O (centres undefined) | -3 | -11 | -2 | 150* | 0 | 1
CC(/C=N/NC(=O)c1nnn(-c2nonc2N)c1CN1CCCCC1)=C\c1ccccc1 | 0 | . | -4 | -2 | 34* | -1
O=C(O)c1ccc2c(c1)C(=O)N(c1ccc([N+](=O)[O-])cn1)C2=O | -3 | -9 | 1 | -1 | 36* | -1
CCOc1ccc(-c2c(C(=O)NN=CC3CCCCC3)nnn2-c2nonc2N)cc1 | . | -2 | . | . | . | .
CC1CN(Cc2cc(=O)oc3cc(O)ccc23)CC(C)O1 (centres undefined) | -11 | -19 | 0 | 161* | 7 | 0
O=c1[nH]c(N/N=C\c2ccc3c(c2)OCO3)nc2ccccc12 | 40 | . | -1 | 15 | 29 | 12
O=C(Nc1ccc(F)c(F)c1)C1(c2cccs2)CCCC1 | . | -22 | . | . | . | .
CCC(=O)N1CCN(c2nc3c(C)c(Cl)ccc3s2)CC1 | . | -15 | . | . | . | .
C1CCN(CC2CSCCCN2)CC1 (centres undefined) | . | -5 | . | . | . | .
CN(C)c1ccc(/C=N/n2c(C3CCCCC3)n[nH]c2=S)cc1 | ? | . | 2 | 1 | 36* | 6
O=C(O)CC/C(=N\Nc1ccc(S(=O)(=O)N2CCCC2)cc1[N+](=O)[O-])c1cccs1 | . | i | . | -6 | 25 | .
Cc1cc([N+](=O)[O-])nn1Cc1ccc(C(=O)N/N=C/c2ccc(N(C)C)cc2)cc1 | -10 | i | 3 | -6 | 40* | 3
SMILES | Mtb betalactam | PriA SSB inh | Mtb UGM inh | Mtb FBA inh | GDH-TPI counter | Rv3671c protease
Nc1nc(Cl)cc(Nc2ccccc2F)n1 | . | 10 | . | . | . | .
COc1ccc(C(NC(=O)c2ccco2)c2ccc(OC)c(OC)c2)cc1OC | -4 | 8 | 0 | 1 | 5 | -12
O=C(Nc1nc(-c2cc(Cl)ccc2Cl)cs1)C1CCCCC1 | . | 14 | . | . | . | .
Cc1ccc(C(=O)C=CNc2ccccn2)cc1 | . | -6 | . | . | . | .
COc1cc(/C=N/NC(=O)C(=O)NCc2ccco2)ccc1O | 24 | . | -4 | -2 | 32* | -1
CC1(C)CC(=O)C2=C(C1)N(CCN1CCOCC1)C1=C(C(=O)CC(C)(C)C1)C2c1ccc(Cl)c([N+](=O)[O-])c1 | -10 | -1 | 0 | 3 | 2 | -6
O=C(Nc1ccc(-c2ccc3nnc(-c4ccccn4)n3n2)cc1)c1cccc2ccccc12 | . | -19 | . | . | . | .
CCCCc1cc(=O)oc2cc(C)cc(OC(C)C(=O)O)c12 (centres undefined) | 3 | -12 | 0 | 134* | 12 | 7
O=c1sc(C=NNc2ccccc2)c(Cl)n1Cc1ccccc1 | . | 7 | . | . | . | .
CCc1nc(-c2ccc(N3CCN(C(=O)c4cc(-c5ccco5)on4)CC3)nc2)no1 | . | -13 | . | . | . | .
CCN(CC)C(=O)CSc1nnc2c3ccccc3n(C)c2n1 | -1 | -10 | 2 | 0 | 10 | -7
CN(N=C/C=C/c1ccccc1)c1cc(=O)n(C)c(=O)[nH]1 | . | -2 | . | . | . | .
C/C(=N\Nc1nccnc1Cl)c1ccc(Cl)c(Cl)c1 | 0 | . | -1 | -2 | 41* | 2
O=c1cc(-c2ccccc2)[nH]c(=S)[nH]1 | . | 7 | . | . | . | .
CN(C1CC1)S(=O)(=O)c1ccc(C(=O)Nc2nnc(Cc3cccs3)o2)cc1 | . | 74* | . | . | . | .
O=C(CSc1nc2ccccc2[nH]1)c1c[nH]c2ccccc12 | -2 | 65* | 0 | 0 | 6 | -3
COc1cc(C(=O)N/N=C/c2sc(=O)n(-c3ccccc3)c2Cl)cc(OC)c1OC | 1 | . | 1 | -4 | 46* | 1
O=C(OCC(=O)N1CCCC1)c1cc(Cl)ccc1Cl | 97 | -10 | 0 | -5 | 16 | -7
O=C(Cn1cncn1)Nc1ccc(S(=O)(=O)Nc2nccs2)cc1 | . | -2 | . | . | . | .
COCCN1CCCc2ccc(NS(=O)(=O)c3ccc4c(c3)CCCC4)cc21 | . | 45* | . | . | . | .
Cc1ccc(/C=N/Nc2nc3ccccc3s2)o1 | 89 | . | -1 | -4 | 56* | 0
CC(=O)Nc1cncc(-c2cccc(C(=O)NCCN(C)C)c2)n1 | . | . | . | 8 | 12 | .
O=C(CSc1ncnc2c1nnn2-c1ccc(F)cc1)Nc1ccccc1C(F)(F)F | . | -6 | . | . | . | .
Cc1oc2c(O)c(O)ccc2c(=O)c1-c1cnn(-c2ccccc2)c1 | -20 | 2 | 2 | -1 | 11 | -29
CCC(=O)NC(C)c1cc(Cl)c2ccccc2c1O (centres undefined) | 0 | -19 | 5 | 9 | -4 | -6
SMILES | Mtb betalactam | PriA SSB inh | Mtb UGM inh | Mtb FBA inh | GDH-TPI counter | Rv3671c protease
O=S(=O)(NC[C@H]1CCCN1c1ccccc1)c1cccc2ccccc12 | . | 32* | . | . | . | .
COc1ccc(-n2nc3cc(C)c(N)cc3n2)cc1Cl | 9 | -12 | -1 | 23 | 36* | 0
COc1cc(C(=O)NCC2CCCO2)cc(OC)c1OC (centres undefined) | -4 | 1 | 0 | 2 | 0 | 1
CN(C)c1ccc(C=NNC(=O)CN2CCCCC2)cc1Br | . | -7 | . | . | . | .
CCCn1c(=S)[nH]c2cc(C(=O)N3CCC(C(N)=O)(N4CCCCC4)CC3)ccc2c1=O | . | -14 | . | . | . | .
O=C(Nc1ccc(Nc2ccncc2)cc1)c1ccc(Nc2ccnc3ccc([N+](=O)[O-])cc23)cc1 | . | 14 | . | 0 | 39* | .
O=C(c1ccccc1F)N1CCC(Oc2cccnn2)CC1 | . | -17 | . | . | . | .
COc1ccc(-c2cn3cccnc3n2)cc1NC(=O)C(C)(C)C | . | -13 | . | . | . | .
O=C(CSc1nnc(C2COc3ccccc3O2)o1)Nc1nc(-c2ccccc2)cs1 (centres undefined) | . | -17 | . | . | . | .
COc1cc(NC(=O)c2ccco2)c(OC)cc1NC(=O)Nc1ccc(Cl)cc1 | 9 | 21 | -2 | 7 | 31* | 12
COc1ccc(C(=O)Nc2nc(-c3ccccn3)cs2)cc1OC | . | 114* | . | . | . | .
CCOC(=O)c1sc(NC(=O)CSc2nc(N)c3c(C)c(C)sc3n2)nc1C | . | -2 | . | . | . | .
